IMPase Li cell – membrane-permeable IMPase blocker, potentiated with lithium; CHO-M1 cells, IP1 TR-FRET (IP-One), carbachol + lithium; AID 1457; Potency, µM (titrated, usually from 59.4 µM), for inactives: at the highest dose activity, negative = IMPase inhibition, usual class: inhibitors; 0.35% of 210,000 active;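 note: IP1 builds up when IMPase is blocked and the TR-FRET signal falls; plate controls were basal vehicle for no effect and high inhibitor control for full effect; nearly all actives have a fitted effect of over 50% in size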
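Steps: plate 2000 CHO-M1 cells per well and culture 16–30 h; add compound and lithium; incubate 30 min, 37C; add d2-IP1 tracer and Eu cryptate anti-IP1 antibody in lysis buffer; read after 10 min at room temperature.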
Sfp PPTase inh – Sfp phosphopantetheinyl transferase inhibition; Biochemical Sfp PPTase activity, qHTS; Q9F4F7; 3.5% of 310,000 active; AID 1490; Potency, µM, without a hit: largest response in the series, negative = inhibition, usual class: inhibitors;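 note: the enzyme is Sfp with the accession as filed and its product quenches rhodamine fluorescence; 0% = enzyme reaction without inhibitor and -100% = no enzyme wells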
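With Hepes-Na pH 7.6 buffer containing 10 mM MgCl2, Sfp (15 nM) modified BHQ-2-YbbR (12.5 uM) using rhodamine-CoA (5 uM). Two reads 30 minutes apart at 525/598 nm yielded each well's rate.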
Epigenetic reg – derepresses silenced GFP reporter in murine cells; murine LDR cells, GFP reporter derepression, 30 h; Potency, µM (top dose mostly 53.9 µM), for inactives: at the highest dose GFP activation, hits mostly activators; 0.2% of 280,000 active; note: % of control where 0% means no effect; nearly all actives have a fitted effect of over 60% in size
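Reporter derepression read as number of fluorescent GFP-positive objects, 20-120 um in size, counted by laser-scanning cytometer. Mouse LDR line with an epigenetically silenced CMV-GFP locus; compound incubation 30 h, 37 C.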
NPSR antag – blocks cAMP signaling of the human neuropeptide S receptor; 1% of 220,000 active; Potency, µM (highest dose often 38.3 µM), for inactives: at the top dose activity change, negative = inhibition, most hits filed as inhibitors; Q6W5P4; AID 1461; CHO-NPSR cells, cAMP TR-FRET, antagonist mode; note: % is set by controls: 0 for no effect and ±100 for the full control effect; nearly all actives have a fitted effect of over 50% in size
JMJD2E inh – blocks human JMJD2E demethylase activity; JMJD2E catalytic domain, FDH-coupled NADH fluorescence (FDH is formaldehyde dehydrogenase); 1.6% of 230,000 active; Potency, µM (titrated, usually from 57.1 µM), for inactives: at the highest dose activity change, negative = inhibition, hits mostly inhibitors; active = well fitted inhibition curve with a large enough effect, not every such curve was filed as active; inconclusive = small, poorly fitted or top-dose-only effect, or another doubt; inactive = no such curve, though single readings can be large or run the other way;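 note: 0% = wells with enzyme and -100% = buffer wells without enzyme; nearly all actives have a fitted effect of over 50% in size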
KAT2A inh – inhibitors of human GCN5L2 histone acetyltransferase. GCN5L2 HAT assay, ThioGlo1 CoA-SH fluorescence. Potency, µM (doses to about 58.9 µM), for inactives: at the top dose activity change, negative = inhibition, hits mostly inhibitors. 0.21% of 390,000 active. AID 504327; note: % is set by controls: 0 for no effect and ±100 for the full control effect
Target sequence (Q92830 whole entry, looked up): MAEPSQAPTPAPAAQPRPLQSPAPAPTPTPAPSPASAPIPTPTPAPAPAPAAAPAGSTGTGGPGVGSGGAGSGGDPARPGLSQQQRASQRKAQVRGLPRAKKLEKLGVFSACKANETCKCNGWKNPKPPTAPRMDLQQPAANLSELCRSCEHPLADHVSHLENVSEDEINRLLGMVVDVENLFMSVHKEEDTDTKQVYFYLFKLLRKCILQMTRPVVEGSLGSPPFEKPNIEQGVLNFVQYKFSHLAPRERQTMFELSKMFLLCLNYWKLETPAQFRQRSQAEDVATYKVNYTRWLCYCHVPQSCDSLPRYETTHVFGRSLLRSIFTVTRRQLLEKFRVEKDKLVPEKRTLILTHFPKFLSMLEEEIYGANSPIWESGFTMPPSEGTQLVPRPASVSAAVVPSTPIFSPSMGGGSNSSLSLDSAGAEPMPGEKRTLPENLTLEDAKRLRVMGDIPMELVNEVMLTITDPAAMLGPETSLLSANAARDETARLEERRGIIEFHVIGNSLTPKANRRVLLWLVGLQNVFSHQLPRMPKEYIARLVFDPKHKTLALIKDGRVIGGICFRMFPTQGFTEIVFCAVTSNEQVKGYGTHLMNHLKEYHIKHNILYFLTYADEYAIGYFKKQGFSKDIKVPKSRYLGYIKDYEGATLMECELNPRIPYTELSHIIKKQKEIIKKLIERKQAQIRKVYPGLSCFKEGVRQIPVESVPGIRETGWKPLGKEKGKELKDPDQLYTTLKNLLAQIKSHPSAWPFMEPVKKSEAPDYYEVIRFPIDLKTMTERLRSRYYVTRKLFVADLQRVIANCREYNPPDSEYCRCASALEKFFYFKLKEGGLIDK
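Free CoA generated was detected with ThioGlo1 (50uM) fluorescence at Ex340nm/Em540nm, read immediately and after 20 min at room temperature. Enzyme, 20 nM in HEPES pH 7.5 buffer, saw compounds 15 min before adding 75uM H3(1-25) peptide and 70uM acetyl-CoA.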
An asterisk follows results filed as active; [ ] = another dose, or the depositor's remark. Sampled rows, rich in hits. Any-hit rate of the full collection: about 3.6%. Unless noted, calls come from the whole dose curve; as a rule, active = well fitted curve in the direction sought with a large enough effect; inconclusive = small, poorly fitted or top-dose-only effect, or another doubt; inactive = no such curve, though single readings can be large; an effect the other way counts as inactive or inconclusive. Potency is the fitted concentration of half-maximal effect.

`CCOC(=O)c1c(C(=O)OCC)c(C)n(N2C(=O)CSC2=S)c1C` gave IMPase Li cell 21%[38.3 µM], Sfp PPTase inh 16µM*, Epigenetic reg -2%, NPSR antag -14%[46.1 µM], JMJD2E inh 2% and KAT2A inh -5%.
For O=C(O)c1cc(-c2ccco2)nc2cc3ccccc3cc12 the results were Sfp PPTase inh 11µM*, Epigenetic reg 0%, NPSR antag 3%, JMJD2E inh inconclusive and KAT2A inh -12%.
Screening COc1ccc(/C=C2/NC(=O)N(CC(=O)Nc3cccc(C)c3)C2=O)cc1O returned IMPase Li cell 5%, Sfp PPTase inh -6%, Epigenetic reg -1%[10.1 µM], NPSR antag -19%, JMJD2E inh inconclusive and KAT2A inh 3%.
For O=C1CCC=C1C(O)c1ccc(Cl)cc1 (stereo unspecified) the results were IMPase Li cell 8%, Sfp PPTase inh -8%, Epigenetic reg -1% and JMJD2E inh 7%.
COc1ccccc1CNC(=O)CCn1c(=O)c2cccn2c2cccnc21 was read as Epigenetic reg 10% and KAT2A inh -5%.
Cc1ccc(CNC(=O)CCc2nnc(Cc3ccc(-c4ccccc4)cc3)o2)o1 was read as IMPase Li cell 8%, Sfp PPTase inh 22µM*, Epigenetic reg 0%, NPSR antag -9%, JMJD2E inh 0% and KAT2A inh 14%.
`COc1ccc(-c2noc(-c3ccccc3Cl)n2)cc1OC` gave IMPase Li cell 8.9µM*, Sfp PPTase inh 8%, Epigenetic reg -10%, NPSR antag -9%[46.1 µM], JMJD2E inh -1% and KAT2A inh -6%.
`O=C1c2cccnc2C(Nc2ccccc2Br)N1Cc1ccco1` (stereo unspecified) gave IMPase Li cell 13%, Sfp PPTase inh 56µM*, Epigenetic reg 1%, NPSR antag -11%, JMJD2E inh -4% and KAT2A inh -1%.
Screening COC/C=C/C1=CC2=CC(=O)C(C)(OC(=O)c3ccc(Cl)nc3)C(=O)C2=CO1 (stereo unspecified) returned IMPase Li cell 10%, Sfp PPTase inh -13%, Epigenetic reg 5% and JMJD2E inh -19%.
Cc1ccc(-c2c3c(nc4sc(C(N)=O)c(N)c24)CCCC3)o1 was read as IMPase Li cell -3%, Sfp PPTase inh 32µM*, Epigenetic reg -3%, NPSR antag -8%, JMJD2E inh -12% and KAT2A inh -1%.
For Cc1cccc(Oc2ccc3c(c2)Oc2ccccc2NC3=O)c1 the results were Epigenetic reg 6% and KAT2A inh -25%.
Cc1cccc(NC2=C(NC(=O)c3ccccc3)C(=O)c3ccccc3C2=O)c1 was read as IMPase Li cell 9%, Sfp PPTase inh 20µM*, Epigenetic reg -1%, NPSR antag -28%, JMJD2E inh -17% and KAT2A inh -9%.
Screening O=C1NN(c2ccccc2)C(=O)/C1=C\c1cccc(OC(=O)c2cccs2)c1 returned IMPase Li cell 24%[38.3 µM], Sfp PPTase inh 50µM*, Epigenetic reg -1%, NPSR antag inconclusive, JMJD2E inh -5% and KAT2A inh -16%.
Screening CCSc1nnc(NC(=O)c2nc3nc(C)cc(C)n3n2)s1 returned IMPase Li cell 0%, Sfp PPTase inh inconclusive, Epigenetic reg -1%, NPSR antag -1%, JMJD2E inh -4% and KAT2A inh -11%.
For Cc1nnc(NC(=O)CSc2ccccn2)s1 the results were IMPase Li cell -1%[38.3 µM], Sfp PPTase inh 1%, Epigenetic reg 0%, NPSR antag -3%[7.67 µM], JMJD2E inh 3% and KAT2A inh -2%.
`Cc1cccn2cc(COc3cccc([N+](=O)[O-])c3)nc12` gave IMPase Li cell 12%, Sfp PPTase inh -1%, Epigenetic reg -1%, NPSR antag 14%, JMJD2E inh 0% and KAT2A inh -2%.
